Seven compounds from PubChem BioAssay (NCI) can be followed below.

Compounds without any hit were thinned out: in the full panel of roughly 83,000, 20% have a hit.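 The test compound was applied at a single concentration to cells in 96-well plates for 48 hours, and percent growth was recorded.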 A number with no mark means an inactive call. Active and inactive are the calls of the source. The calls were made as follows: active = growth percent below 10; inactive = the rest.

Test systems include HCT-15 colon; HT29 colon; SNB-75 CNS; SNB-19 CNS; U251 CNS; PC-3 prostate; SK-MEL-5 melanoma; UACC-62 melanoma; LOX IMVI melanoma; SK-MEL-28 melanoma; SK-MEL-2 melanoma; EKVX NSCLC; SN12C renal; UO-31 renal; TK-10 renal; ACHN renal; CAKI-1 renal; A498 renal; CCRF-CEM leukemia; MOLT-4 leukemia.
Holding throughout (experiment): NCI-60 one-dose screen, 48 h (100 = growth as untreated, 0 = no growth, -100 = all killed)
Details in all cases: 10 µM unless noted

Turning to `Cc1cc(=O)oc2cc(OCc3nn4c(Nc5nc6ccccc6s5)c(-c5ccccc5)nc4s3)ccc12`, the growth in the assay with HCT-15 colon was 91.3%; in the assay on HT29 colon, 102%; in the assay on SNB-75 CNS, 84.4%; with SNB-19 CNS, 74.7%; with U251 CNS, 96.7%; in the assay with PC-3 prostate it was 87%. Further, the growth in the assay with SK-MEL-5 melanoma was 99.2%; with UACC-62 melanoma it was 84.4%; in the assay with LOX IMVI melanoma, 95.8%; in the assay on SK-MEL-28 melanoma, 102%; in the assay on SK-MEL-2 melanoma, 108%; in the assay on EKVX NSCLC, 88.4%. Besides, the growth in the assay with SN12C renal is 91.4%; in the assay with UO-31 renal, 83.6%; with TK-10 renal, 128%; with ACHN renal, 100%; in the assay on CAKI-1 renal it was 79.5%; in the assay on A498 renal, 91.1%. Also, the growth was 40.7% in the assay with CCRF-CEM leukemia and 97.5% with MOLT-4 leukemia.

For `C#CCOc1ccc2ncnc(Nc3ccc(NC(=O)C=C)cc3)c2c1`, the growth in the assay with HCT-15 colon was -14.8% (active); with HT29 colon it was -34.9% (active); with SNB-75 CNS, 70%; in the assay with SNB-19 CNS it was 17.6%; in the assay on U251 CNS, -22.9% (active); in the assay on PC-3 prostate, 3.24% (active). For the same compound, the growth was 13.1% in the assay on SK-MEL-5 melanoma; -68.7% (active) in the assay with UACC-62 melanoma; -82.6% (active) in the assay with LOX IMVI melanoma; 2.36% (active) in the assay with SK-MEL-28 melanoma; -0.222% (active) in the assay on SK-MEL-2 melanoma; 2.42% (active) in the assay with EKVX NSCLC. The growth is 1.14% (active) in the assay on SN12C renal; -26.4% (active) with UO-31 renal; -62.7% (active) in the assay with TK-10 renal; -96.6% (active) in the assay on ACHN renal; 24.3% in the assay on CAKI-1 renal; 74.1% in the assay with A498 renal. The growth with CCRF-CEM leukemia is -39.5% (active); in the assay with MOLT-4 leukemia, -34.7% (active).

Take `COc1ccc(Nc2ncc(Br)c(NCCCNC(=O)c3cccs3)n2)cc1`: the growth is 34.5% with HCT-15 colon; 51.6% in the assay with HT29 colon; 48.9% in the assay with SNB-75 CNS; 56.8% with SNB-19 CNS; 52.7% in the assay with U251 CNS; 42.1% in the assay with PC-3 prostate. Besides, the growth is 69.5% in the assay with SK-MEL-5 melanoma; 45.7% with UACC-62 melanoma; 14.6% in the assay with LOX IMVI melanoma; 68.4% with SK-MEL-28 melanoma; 46.8% with SK-MEL-2 melanoma; 55.6% with EKVX NSCLC. For the same compound, the growth is 21.5% with SN12C renal; -0.36% (active) with UO-31 renal; 24.3% in the assay with TK-10 renal; 21.3% in the assay with ACHN renal; 16.2% with CAKI-1 renal; 51.7% in the assay on A498 renal. Also, the figures for the growth in the assay on CCRF-CEM leukemia and with MOLT-4 leukemia were 16.3% and 19.5%, respectively.

As for `CCCCNC(=O)CC1=C(C)/C(=C/c2[nH]c(-c3ccc[nH]3)cc2OC)N=C1C`, the growth in the assay on HCT-15 colon was 2.62% (active); with HT29 colon, 9.63% (active); in the assay with SNB-75 CNS, 65.3%; with SNB-19 CNS, 67.1%; with U251 CNS it was 28.7%; in the assay on PC-3 prostate it was 6.07% (active). Besides, the growth was 1.34% (active) with SK-MEL-5 melanoma; -28.9% (active) in the assay with UACC-62 melanoma; -36.9% (active) in the assay with LOX IMVI melanoma; 31% with SK-MEL-28 melanoma; 22.1% with SK-MEL-2 melanoma; 36.4% in the assay with EKVX NSCLC. Moreover, the growth in the assay with SN12C renal is 35.3%; in the assay with UO-31 renal, -5.12% (active); in the assay with TK-10 renal, 33.5%; with ACHN renal, 13.7%; in the assay with CAKI-1 renal, 4.74% (active); with A498 renal, 3.74% (active). In addition, the growth was 27.2% in the assay on CCRF-CEM leukemia and 7.6% (active) in the assay with MOLT-4 leukemia.

For the compound `CNC(=O)c1[nH]cc(-c2ccc(OC)cc2)c1-c1cc(OC)c2c(c1OC)OCO2`, the growth in the assay on HCT-15 colon was 97.1%; in the assay on HT29 colon it was 108%; in the assay on SNB-75 CNS, 66.9%; in the assay on SNB-19 CNS, 93.9%; with U251 CNS, 98.4%; with PC-3 prostate, 92.1%. In addition, the growth in the assay on SK-MEL-5 melanoma is 100%; in the assay on UACC-62 melanoma, 90%; with LOX IMVI melanoma, 96.5%; in the assay with SK-MEL-28 melanoma it was 101%; in the assay on SK-MEL-2 melanoma it was 105%; with EKVX NSCLC, 96.8%. Moreover, the growth in the assay with SN12C renal is 96.8%; in the assay with UO-31 renal, 82.9%; in the assay on TK-10 renal, 108%; in the assay with ACHN renal, 97.7%; with CAKI-1 renal it was 83.6%; in the assay on A498 renal it was 109%. For the same compound, the growth is 101% in the assay with CCRF-CEM leukemia and 109% with MOLT-4 leukemia.

Turning to `N#Cc1c(-c2ccccc2)cc(-c2ccccc2)n(CCCC(=O)Nc2ccccc2N)c1=O`, the growth in the assay with HCT-15 colon is 28.1%; in the assay with HT29 colon it was 49.5%; in the assay with SNB-75 CNS it was -9.01% (active); in the assay with SNB-19 CNS, 62.2%; with U251 CNS, 56.7%; with PC-3 prostate, 67.4%. Further, the growth in the assay with SK-MEL-5 melanoma is 48.4%; in the assay with UACC-62 melanoma, 34.2%; in the assay on LOX IMVI melanoma it was 48%; in the assay on SK-MEL-28 melanoma, 65.9%; with SK-MEL-2 melanoma, 46.4%; in the assay on EKVX NSCLC it was 79.1%. Also, the growth with SN12C renal is 70.5%; in the assay on UO-31 renal it was 49.1%; with TK-10 renal, 104%; with ACHN renal, 63.8%; in the assay on CAKI-1 renal, 38.2%; in the assay with A498 renal, -5.55% (active). The figures for the growth in the assay on CCRF-CEM leukemia and in the assay on MOLT-4 leukemia were 56.3% and 47.4%, respectively.

On to `C#Cc1c2c(c(OC)c3c1OCO3)[C@H]([C@H]1OC(=O)c3c1ccc(OC)c3OC)N(C)CC2`, for which the growth with HCT-15 colon is 60.7%; with HT29 colon, 60.7%; in the assay on SNB-75 CNS it was 85.8%; with SNB-19 CNS it was 92.7%; in the assay on U251 CNS, 87.9%; in the assay with PC-3 prostate, 76.5%. The growth was 93.4% with SK-MEL-5 melanoma; 75.6% in the assay on UACC-62 melanoma; 79.7% in the assay on LOX IMVI melanoma; 95.1% in the assay with SK-MEL-28 melanoma; 67.7% with SK-MEL-2 melanoma; 89.8% with EKVX NSCLC. In addition, the growth with SN12C renal was 100%; with UO-31 renal it was 87.2%; with TK-10 renal, 76.1%; with ACHN renal, 93.6%; with CAKI-1 renal, 86.3%; in the assay with A498 renal it was 72.6%. Moreover, the figures for the growth in the assay on CCRF-CEM leukemia and with MOLT-4 leukemia were 80.7% and 77.3%, respectively.
